# Screening results from PubChem.
# UCHL1 inh – human UCHL1 deubiquitinase inhibition; P09936; purified UCHL1, Ub-rhodamine cleavage fluorescence; inhibition, % at 20 µM; 0.2% of 47,000 active; AID 1645859
# USP7 inh – blocks human USP7 ubiquitin-rhodamine cleavage | 0.3% of 47,000 active | Q93009 | inhibition, % at 20 µM | purified USP7, Ub-rhodamine cleavage fluorescence
# USP8 block – human USP8 deubiquitinase inhibition. purified USP8, Ub-rhodamine cleavage fluorescence, 30 min. 4.2% of 47,000 active. P40818. inhibition, % at 20 µM. AID 1645853
# USP10 block – inhibitors of human USP10 deubiquitinase; purified USP10, Ub-rhodamine fluorescence, 60 min; AID 1645856; 1.1% of 47,000 active; inhibition, % at 20 µM; Q14694
# * hit, by the source's call; . = not tested or not shown. An excerpt weighted towards active compounds, which were near 5% of everything screened. No stated cut-off is given here; in the data, active means inhibition above about 30%; inactive means the rest.
SMILES,UCHL1 inh,USP7 inh,USP8 block,USP10 block
O=c1cc(Cc2ccccc2)nc2c(-c3ccccc3)c(COc3ccccc3)[nH]n12,10.1,52.1*,-6.1,61.9*
Cc1ccc(NC(=O)c2cnn3c2NC(C(=O)O)=CC3/C=C/c2ccccc2)cc1 (centres undefined),-164.2,-142.4,34.3*,-6.0
CCc1ccc(-n2ccc(=O)c(-c3nc(-c4cccc(F)c4)no3)n2)cc1,-4.1,-14.8,33.6*,4.4
O=C(OCC(=O)N1CCC(Cc2ccccc2)CC1)c1ccc(N2CCCC2=O)cc1,0.1,1.2,-1.2,-5.7
COc1ccc(C(=O)COc2nc(-c3cccs3)cc(C(F)(F)F)c2C#N)cc1,-6.8,-6.7,4.6,-16.3
Cc1ccc(S(=O)(=O)N(Cc2cc3ccc(C)cc3[nH]c2=O)CC2CCCO2)cc1 (centres undefined),-8.6,-9.8,0.1,-10.3
Nc1c(-c2ccsc2)cnn1-c1ccccc1,0.2,-5.7,56.6*,6.2
O=C(NC12CC3CC(CC(C3)C1)C2)C(c1ccccc1)c1ccccc1,-1.3,3.6,2.4,1.2
Cc1ccc(CNC(=O)c2cc3occc3c(Nc3ccccc3)n2)cc1,-3.7,-6.0,57.3*,-0.9
O=C(c1cnn2ccccc12)N1CCN(c2ccccn2)CC1,-1.0,0.2,2.8,1.0
CC(C)C[C@H](NC(=O)OC(C)(C)C)C(=O)NCC1CCC(C(=O)N[C@H](C)C(=O)O)CC1 (some centres undefined),-3.7,-3.7,-6.7,-0.2
CC(C)CC(=O)Nc1cc(F)c2nc(N3CCOCC3)ccc2c1,4.5,-5.8,80.1*,-8.2
CCOc1cc(N2CCOCC2)c(OCC)cc1NC(=O)c1cc(-c2ccncc2)nc2ccccc12,2.7,6.1,70.4*,-5.9
COCCn1c(SCC(=O)c2ccc(NC(C)=O)cc2F)nc2ccccc21,6.5,8.7,31.7*,5.6
O=C(NCCc1nc2ccccc2n1CCCOc1ccccc1Cl)C1CCCCC1,-4.3,-4.8,74.3*,30.8*
O=C(CN1CCC2(CC1)N=C(c1ccc(F)cc1)C(=O)N2)Nc1ccc(F)c(F)c1,4.6,-0.2,6.1,4.5
CCCCOC(=O)c1c(C)oc2c1cc(NS(=O)(=O)c1ccc(CC)cc1)c1ccccc12,1.9,0.7,44.8*,8.9
CCc1cnc(N2CCC3(CC2)OC(C(=O)NCc2ccccc2)Cn2ccnc23)nc1 (centres undefined),-1.7,-0.2,-133.8,-9.3
CCCCCCCc1cc(OC(=O)c2c(CCCCCCC)cc(O)cc2O[C@@H]2O[C@H](CO)[C@@H](O)[C@H](O)[C@H]2O)cc(O)c1C(=O)O,88.2*,101.0*,99.3*,100.8*
CC(C)c1nc2sc3c(N(CCO)CCO)ncnc3c2c2c1COC(C)(C)C2,2.7,-0.2,5.2,-5.7
COC(=O)c1ccc(NC(=O)/C=C/c2ccc(F)cc2)cc1,7.9,.,96.0*,44.0*
COc1ccccc1OC(C)C(=O)Nc1ccc2nsnc2c1 (centres undefined),5.7,-4.5,72.5*,4.2
CC(Oc1ccccc1Cl)C(=O)Nc1nonc1-c1ccccc1 (centres undefined),4.8,6.6,33.0*,15.3
O=C(COC(=O)c1ccc(NS(=O)(=O)c2ccc(F)c(F)c2)cc1)Nc1ccc(OCc2ccccc2)cc1,0.1,3.9,1.8,53.4*
Cc1cccc(NC(=O)Cn2c(=O)n(-c3cc(C)cc(C)c3)c(=O)c3sccc32)c1,2.3,5.3,24.5,19.5
SMILES,UCHL1 inh,USP7 inh,USP8 block,USP10 block
COc1ccccc1NC(=O)Cn1cc(C(=O)c2ccc(C)cc2)c(=O)c2cc(Cl)ccc21,-0.6,8.0,2.4,31.0*
CCOc1ccccc1C(=O)Oc1ccc2c(C)cc(=O)oc2c1,-7.3,-5.6,35.3*,10.1
O=C(O)c1ccccc1-c1ccccc1C(=O)N1CCOCC1,1.0,4.1,3.3,0.8
O=C(Oc1ccc(-c2nccc(-c3cccs3)n2)cc1)c1ccco1,4.6,8.7,35.6*,4.7
O=C(Cn1c(COc2ccccc2)nc2ccccc21)Nc1ccc(N2CCOCC2)cc1,2.2,10.7,33.5*,23.4
Cc1ccc2nc(N3CCc4ccccc4C3)c3nncn3c2c1,-1.8,2.9,44.7*,-6.9
O=C1Cc2ccccc2C(=O)N1Cc1cccc(Cl)c1,1.8,-40.2,88.4*,0.8
CCc1nc(-c2cccc(NC(=O)c3ccccc3F)c2)no1,-3.6,-2.8,5.5,-0.3
COc1ccc(-c2ccc3cc(C(=O)O)ccc3c2)cc1C12CC3CC(CC(C3)C1)C2,5.2,-13.5,65.7*,80.2*
Cc1ccc(NC(=O)CN2c3ccccc3S(=O)(=O)c3ccccc32)c(C)c1,2.6,6.8,0.1,-0.9
CC(C)(C)C(=O)C1C2C(=O)N(Cc3ccccc3)C(=O)C2C2c3ccccc3C=CN12 (centres undefined),0.6,-9.3,80.6*,-6.0
Cc1c(C)n(-c2ccccc2)c2ncn(CC(=O)NCc3cccc(F)c3)c(=O)c12,2.5,9.2,45.2*,27.2
O=C(C1CCN(c2ncccc2-n2cccc2)CC1)N1CCN(c2ccccc2)CC1,3.0,6.7,21.4,-3.4
O=C(Cn1cnc2cc3c(cc21)OCCCO3)N1CCCc2ccccc21,-9.3,-9.6,36.9*,-3.6
CCc1ccc(NC(=O)N2CC[C@@H]3CN(Cc4cccnc4)S(=O)(=O)[C@@H]3CC2)cc1,-0.1,0.6,4.6,4.1
CCn1c(-c2nnc(SCC(=O)NCCc3nc4ccccc4[nH]3)o2)cc2ccccc21,12.8,46.2*,3.5,1.1
CCCCCCCCCCCCCCCc1cc(O)cc(O)c1C(=O)O,7.3,11.9,24.9,62.6*
CCCCCC(O)/C=C/C(O)C(O)CCCCCCCC(=O)O (centres undefined),-4.1,-3.5,-3.0,-2.7
O=C(Cn1nc(-c2ccccc2)cc(NC(=O)c2ccccc2)c1=O)Nc1ccc(F)cc1,1.8,.,4.1,37.9*
C[C@H]1CCC[C@]2(C)C[C@H]3OC(=O)C(CN4CCc5ccccc5C4)[C@H]3C=C12 (some centres undefined),-0.4,4.2,-3.6,11.9
COc1cccc(O[C@@H]2C[C@@H](NC(=O)c3cocn3)[C@H](O)[C@H]2O)c1,0.0,2.0,2.7,-1.6
O=C(Cn1c(=O)n(Cc2ccncc2)c(=O)c2ncccc21)Nc1ccccc1,0.2,0.8,13.1,-4.0
CCOc1cccc(CNC(=O)C2c3ccccc3CC(=O)N2CC)c1 (centres undefined),3.0,-1.0,55.3*,0.9
Cc1ccccc1NC(=O)c1nnc2c(-c3ccccc3)c(C)nn2c1C,-2.6,2.7,0.8,-3.7
O=C1CN(C(=O)CC2CCCCC2)C(c2ccccc2)c2cc(Cl)ccc2N1 (centres undefined),12.0,-24.0,34.4*,12.5
O=C(CSc1c[nH]c2ccccc12)Nc1ccc2c(c1)OCO2,1.7,-4.1,5.6,1.6
